TGFb inhibitor: inhibitors of TGF-b signaling; HepG2 CAGA-GFP TGF-b/SMAD3 reporter, GFP fluorescence, 18 h; TGF-beta stimulated, 500 pg/mL final; Potency, µM (highest dose often 46.1 µM), without a hit: at the highest dose activity, negative = inhibition, actives largely listed as inhibitors; hit rate 1.2% among 410,000; further: on the % scale 0 is the no-effect control and ±100 the full control effect; nearly all actives have a fitted effect of over 65% in size
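Inhibition was scored as loss of TGF-beta-induced (500 pg/mL final, 18 hours, 37 degrees C) GFP in HEPG2 cells carrying a CAGA-GFP reporter, in DMEM with 1% FBS. Well GFP was summed per cell; Activity was normalised to unstimulated and stimulated DMSO wells, then concentration-response fitting.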
HT1080 IDH1KD tx: HT-1080 IDH1 knockdown cell toxicity (counter line). HT-1080 IDH1 knockdown viability, ATP luminescence, 48 h. Potency, µM (highest dose often 46.1 µM), for inactives: at the highest dose activity, negative = toxicity, actives largely listed as cytotoxic. hit rate 2% among 360,000;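 further: 0% = DMSO wells and -100% = cell-free medium wells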
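Knockdown cells (IDH1KD HT-1080) received compounds 2 h after plating at 750 cells/well and were kept 48 h at 37 °C in 5% FBS RPMI. A CellTiter-Glo luminescence read gave % activity for curve fitting.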
HepG2 tox: counter-screen for TGF-b inhibitors: cytotoxicity in HepG2 cells. HepG2 CAGA-GFP viability, ATP luminescence, 18 h. Potency, µM (doses to about 46.1 µM), for inactives: at the top dose activity change, negative = cytotoxicity, usual class: cytotoxic. hit rate 0.76% among 410,000
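HepG2 CAGA-GFP cells (1000/well, DMEM with 1% FBS) received compound, then TGF-beta at 500 pg/mL final, and were incubated 18 hours at 37 degrees C. Viability was read by CellTiter-Glo luminescence. Media-only wells were set as complete cell-killing and DMSO as no toxicity.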
ATXN2 expr inh: ATXN2 expression inhibition. Potency, µM (top dose mostly 57 µM), inactives show at the highest dose activity change, negative = inhibition, actives largely listed as inhibitors. hit rate 0.72% among 360,000. HEK-293 ATXN2-luciferase reporter, luminescence, 24 h; further: on the % scale 0 is the no-effect control and ±100 the full control effect; nearly all actives have a fitted effect of over 55% in size
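qHTS (up to 57 uM final) was run with 24 h compound exposure of reporter cells at 37 °C. Each well was multiplexed: SteadyGlo luminescence measured ATXN2-luciferase expression after a fluorogenic Gly-Phe-AFC viability readout (25 uM final).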
HT1080NT lethal: kills 2HG-producing HT-1080-NT fibrosarcoma cells; hit rate 1.6% among 360,000; Potency, µM (titrated, usually from 46.1 µM), for inactives: at the top dose activity, negative = less viability, usual class: cytotoxic; HT-1080-NT fibrosarcoma viability, CellTiter-Glo ATP luminescence, 48 h;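 further: NT is the 2HG producing partner of a matched IDH1 knockdown line; 0% = DMSO-treated cells and -100% = media-only wells without cells; nearly all actives have a fitted effect of over 55% in size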
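Fibrosarcoma NT cells, 750 per well in 5% FBS RPMI, were exposed to compound for 48 hours. Viability: CellTiter-Glo luminescence.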
S2 tox: cell viability loss in ATXN counter-screen. S2 cells (HEK-293 line with an ATXN2-luciferase reporter) viability, CellTiter-Fluor protease fluorescence, 24 h. Potency, µM (highest dose often 56.7 µM), most hits filed as cytotoxic. hit rate 0.49% among 400,000; further: nearly all actives have a fitted effect of over 40% in size
Numbers without * were called inactive. Most compounds without a hit are left out; they make up all but 3.9% or so of the library. The call rests on the fitted dose curve; in most records, active means well fitted curve in the direction sought with a large enough effect; inconclusive means small, poorly fitted or top-dose-only effect, or another doubt; inactive means no such curve, though single readings can be large; an effect the other way counts as inactive or inconclusive. Potency means the concentration at half of the fitted maximal effect.

How did CCCCCCCCCCCCCCCCCC(=O)OCCO do in these assays?
S2 tox: inactive

Results for CCOc1ccc(Nc2nc(NCC3CCCO3)c3ccccc3n2)cc1 (stereo not given) ?
TGFb inhibitor: 11.2µM*; HT1080 IDH1KD tx: inconclusive; HepG2 tox: -51.3%; ATXN2 expr inh: inconclusive; HT1080NT lethal: 18.4µM*; S2 tox: inconclusive

What do the screens show for `NC(=O)c1cc(C(=O)c2cccc(Cl)c2Cl)c[nH]1`?
TGFb inhibitor: -1.8%; HT1080 IDH1KD tx: -18.4%; HepG2 tox: -18.9%; ATXN2 expr inh: 3.6%; HT1080NT lethal: -4.6%; S2 tox: inactive

How did CCOc1ccc(S(=O)(=O)NCc2ccncc2)cc1NC(=O)c1ccccc1 do in these assays?
TGFb inhibitor: inconclusive; HT1080 IDH1KD tx: 23.1µM*; HepG2 tox: 6.2%; ATXN2 expr inh: -22.0%; HT1080NT lethal: 3.66µM*; S2 tox: inactive

How did O=C1NNC(c2ccccc2)=N/C1=C\c1ccco1 do in these assays?
TGFb inhibitor: -3.3%; HT1080 IDH1KD tx: -8.2%; HepG2 tox: -16.1%; ATXN2 expr inh: -17.1%; HT1080NT lethal: -1.4%; S2 tox: inactive

Results for Cc1cc(NC(=O)c2ccc(F)cc2F)n(-c2nc3ccccc3[nH]2)n1 ?
TGFb inhibitor: 21.1%; HT1080 IDH1KD tx: 9.3%; HepG2 tox: -0.2%; ATXN2 expr inh: inconclusive; HT1080NT lethal: 2.6%; S2 tox: inactive

Results for CCC1CN(CCNC(=O)c2ccnc(Cl)c2)Cc2cc(OC)ccc2O1 (stereo not given) ?
S2 tox: inactive

How did CC(C)(C)OC(=O)N1CCC(c2c(C(=O)Nc3ccc4c(c3)OCCO4)cnn2-c2ccccc2)CC1 do in these assays?
TGFb inhibitor: inconclusive; HepG2 tox: 2.1%

How did CCN1CC2=C(OC(N)=C(C#N)C2c2cccs2)/C(=C\c2cccs2)C1 (stereo not given) do in these assays?
TGFb inhibitor: inconclusive; HT1080 IDH1KD tx: inconclusive; HepG2 tox: -33.4%; ATXN2 expr inh: inconclusive; HT1080NT lethal: 22.4µM*; S2 tox: inactive

How did Cc1ccccc1C(=O)Nc1ccc2nc(SCC(=O)N3CCc4ccccc43)sc2c1 do in these assays?
TGFb inhibitor: -8.7%; HepG2 tox: 0.1%; ATXN2 expr inh: 3.6%; S2 tox: inactive

How did CCN1CCC(CNCc2cn(-c3ccc(OC)cc3)nc2-c2ccccc2Cl)C1 (stereo not given) do in these assays?
TGFb inhibitor: inconclusive; HT1080 IDH1KD tx: inconclusive; HepG2 tox: -33.8%; ATXN2 expr inh: -35.5%; HT1080NT lethal: 16.4µM*; S2 tox: inconclusive

How did COc1cccc(CNC(=O)Cc2c(C)c3c(cc(C)c4c(C)coc43)oc2=O)c1 do in these assays?
TGFb inhibitor: -3.5%; HepG2 tox: 0.3%

What do the screens show for `CCOC(=O)c1ccccc1OC(=O)CS(=O)c1ccccc1[N+](=O)[O-]` (stereo not given)?
TGFb inhibitor: -29.8%; HT1080 IDH1KD tx: -6.5%; HepG2 tox: -21.9%; ATXN2 expr inh: 2.2%; HT1080NT lethal: -13.5%; S2 tox: inactive

Results for CSc1cccc(NC(=O)NCc2cccc(CNC(=O)Nc3cccc(SC)c3)c2)c1 ?
TGFb inhibitor: inconclusive; HT1080 IDH1KD tx: inconclusive; HepG2 tox: 12.6µM*; HT1080NT lethal: 23.1µM*; S2 tox: inconclusive

Results for CC(c1ccccc1)N1C(=O)/C(=C/c2ccncc2)SC1=S (stereo not given) ?
TGFb inhibitor: inconclusive; HT1080 IDH1KD tx: inconclusive; HepG2 tox: -110.0%; HT1080NT lethal: inconclusive; S2 tox: 22.4µM*

How did O=C(NNc1nc2ccccc2o1)c1ccccc1 do in these assays?
TGFb inhibitor: 18.3%; HT1080 IDH1KD tx: -18.6%; HepG2 tox: -25.2%; ATXN2 expr inh: 1.58µM*; HT1080NT lethal: -11.2%; S2 tox: inactive

Results for COCC1CCN(C(=O)c2cc(COc3ccc4ncccc4c3)on2)CC1 ?
TGFb inhibitor: -26.3%; HT1080 IDH1KD tx: -14.7%; HepG2 tox: -20.7%; ATXN2 expr inh: -29.1%; HT1080NT lethal: -1.9%; S2 tox: inactive

What do the screens show for `Cc1ccccc1CN1C(=O)c2ccccc2Sc2ccc(C(=O)NCCN3CCOCC3)cc21`?
TGFb inhibitor: -20.8%; HT1080 IDH1KD tx: -28.7%; HepG2 tox: -13.8%; ATXN2 expr inh: -25.6%; HT1080NT lethal: -29.0%; S2 tox: inactive

Results for Cc1c(Cl)cccc1Nc1nc(NCCO)c2ccccc2n1 ?
TGFb inhibitor: 11.2µM*; HT1080 IDH1KD tx: inconclusive; HepG2 tox: -18.5%; ATXN2 expr inh: -11.8%; HT1080NT lethal: inconclusive; S2 tox: inactive

What do the screens show for `CC(C)(C)OC(=O)N1CCC(c2c(C(=O)NCC3CCN(C4CCCC4)C3)cnn2-c2ccc(F)cc2)CC1` (stereo not given)?
TGFb inhibitor: -7.8%; HT1080 IDH1KD tx: -17.4%; HepG2 tox: -19.9%; ATXN2 expr inh: -1.0%; HT1080NT lethal: -8.2%; S2 tox: inactive

How did COc1cccc(C2=CC(c3ccccc3)n3nnnc3N2)c1 (stereo not given) do in these assays?
TGFb inhibitor: 6.9%; HT1080 IDH1KD tx: inconclusive; HepG2 tox: -31.2%; ATXN2 expr inh: 63.5%; HT1080NT lethal: 7.94µM*; S2 tox: inactive

How did C#CCOCCOCCOCCNc1nc(N2CCN(C(=O)CCCCCCCCCCNC(=O)Cn3cc(CCCCCN)nn3)CC2)nc(N2CCN(C(=O)CCCCCCCCCCNC(=O)Cn3cc(C[C@@H](C)O)nn3)CC2)n1 do in these assays?
TGFb inhibitor: inconclusive; HT1080 IDH1KD tx: inconclusive; HepG2 tox: -39.0%; ATXN2 expr inh: -14.9%; HT1080NT lethal: inconclusive; S2 tox: inactive

Results for CCC1CN(CCNC(=O)c2cc(C(C)C)nn2C)Cc2cc(OC)ccc2O1 (stereo not given) ?
S2 tox: inactive

How did COc1ccc(C(C[N+](=O)[O-])C2(c3ccc(OC)c(OC)c3)C(=O)c3ccccc3C2=O)cc1 (stereo not given) do in these assays?
TGFb inhibitor: inconclusive; HT1080 IDH1KD tx: 20.6µM*; HepG2 tox: 17.8µM*; ATXN2 expr inh: 2.3%; HT1080NT lethal: inconclusive; S2 tox: inactive

Results for Cc1ccc[n+](CC(=O)Nc2ccc([N+](=O)[O-])cc2)c1 ?
TGFb inhibitor: inconclusive; HT1080 IDH1KD tx: 16.4µM*; HepG2 tox: -53.9%; HT1080NT lethal: -13.6%; S2 tox: inconclusive

Bioassay records as filed in PubChem.
